According to PubChem BioAssay (NCI):
The panel holds about 83,000 compounds, 20% with a hit somewhere; the sample as a whole holds those more often.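 Values shown are percent growth following 48 h exposure of cells in 96-well plates to a single concentration of compound; below 10 was considered active.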 Calls of active or inactive are those of the source.

Key:
Experiment in all cases: NCI-60 one-dose screen, 48 h (100 = growth as untreated, 0 = no growth, -100 = all killed)
Settings in all cases: 10 µM unless noted
[1] = tested on: HCT-15 colon
[2] = tested on: HT29 colon
[3] = tested on: SNB-75 CNS
[4] = tested on: SNB-19 CNS
[5] = tested on: U251 CNS
[6] = tested on: PC-3 prostate
[7] = tested on: SK-MEL-5 melanoma
[8] = tested on: UACC-62 melanoma
[9] = tested on: LOX IMVI melanoma
[10] = tested on: SK-MEL-28 melanoma
[11] = tested on: SK-MEL-2 melanoma
[12] = tested on: EKVX NSCLC
[13] = tested on: SN12C renal
[14] = tested on: UO-31 renal
[15] = tested on: TK-10 renal
[16] = tested on: ACHN renal
[17] = tested on: CAKI-1 renal
[18] = tested on: A498 renal
[19] = tested on: CCRF-CEM leukemia
[20] = tested on: MOLT-4 leukemia

Measured: growth

COC1=CC(c2ccc[nH]2)=N/C1=C\c1[nH]c(C)c(CC(=O)OCc2ccccc2)c1C
active: [1] -11% | [2] 4.42% | [3] -7.14% | [5] -21% | [6] 2.94% | [7] -91.5% | [8] -31.7% | [9] -75.4% | [10] -18.2% | [11] -38.6% | [12] 5.59% | [13] 6.3% | [14] -69% | [15] 4.1% | [16] -9.81% | [17] 0.261% | [18] -11.9% | [19] 4.82% | [20] 2.34%
inactive: [4] 23.5%

CCN1C(=S)N(CC)C2C1NC(=S)N2/N=C/C=C/c1ccccc1OC (stereo not given)
inactive: [1] 14.9% | [4] 26.5% | [5] 13.1% | [6] 33% | [7] 17.3% | [8] 23.5% | [9] 19% | [10] 54.5% | [11] 46.7% | [12] 49.3% | [13] 28.5% | [14] 43.5% | [15] 71.4% | [16] 33.7% | [17] 34.1% | [18] 16.3% | [19] 12.2% | [20] 17.7%
active: [2] 2.78% | [3] -5.85%

COC(=O)C1=C(C(=O)Nc2cccnc2)C2OC1(C(Cc1ccccc1)Oc1ccccc1)C1OC21 (stereo not given)
active: [10] -75.4% | [14] -99.3% | [15] -8.69% | [16] -99.2% | [19] -23% | [20] -31.5%
inactive: [1] 14.4% | [2] 59.1% | [3] 88.7% | [4] 102% | [5] 101% | [6] 69.6% | [7] 107% | [8] 69.7% | [9] 80.7% | [11] 93.5% | [12] 101% | [13] 48.5% | [17] 57.4% | [18] 121%

CC(C(=O)O)n1c(O)c(C=Nc2cccnc2)sc1=S (stereo not given)
inactive: [1] 98.4% | [2] 111% | [3] 80.3% | [4] 91.4% | [5] 86.3% | [6] 88% | [7] 95.5% | [8] 88.8% | [9] 101% | [10] 113% | [11] 114% | [12] 96.4% | [13] 88.7% | [14] 50% | [15] 111% | [16] 102% | [17] 79.7% | [18] 95.4% | [19] 92.7% | [20] 94%

CN1CCN(c2ccc(NC(=O)c3cncnc3Nc3ccc4c(ccn4Cc4cccc(F)c4)c3)cc2)CC1
active: [1] -6.2% | [2] -39.8% | [5] 6.24% | [9] -80.9% | [10] -85.2% | [20] -2.02%
inactive: [3] 67.4% | [4] 77.7% | [6] 66.2% | [7] 59.6% | [8] 54.3% | [11] 98.1% | [12] 86.1% | [13] 71.5% | [14] 46.3% | [15] 101% | [16] 58.5% | [17] 75.5% | [18] 77% | [19] 11.6%

O=C1NC(=O)c2c1c1c3ccccc3[nH]c1c1oc3ccc(F)cc3c21
active: [18] -6.99%
inactive: [1] 55.1% | [2] 81.9% | [3] 41.3% | [4] 89.4% | [5] 83.4% | [6] 45% | [7] 53% | [8] 46.1% | [9] 66% | [10] 90.6% | [11] 89.4% | [12] 56.4% | [13] 74.6% | [14] 25% | [15] 70.6% | [16] 43.2% | [17] 41.2% | [19] 73.6% | [20] 76.2%

C/C(C=O)=C\c1ccc2c(c1)OCO2
inactive: [1] 108% | [2] 110% | [3] 102% | [4] 111% | [5] 107% | [6] 104% | [7] 105% | [8] 105% | [9] 96.7% | [10] 124% | [11] 109% | [12] 102% | [13] 110% | [14] 102% | [15] 90.7% | [16] 113% | [17] 107% | [18] 68% | [20] 116%
active: [19] -5.12%

c1ccc(CCc2ccccc2-c2cc(-c3ccccc3)on2)cc1
inactive: [1] 83.6% | [2] 68.2% | [3] 80.5% | [4] 90.3% | [5] 95.3% | [6] 89.1% | [7] 78.9% | [8] 71.1% | [9] 92.2% | [10] 93.9% | [11] 86.4% | [12] 86.4% | [13] 85.5% | [14] 75.5% | [15] 110% | [16] 89.2% | [17] 92.2% | [18] 89% | [19] 82.7% | [20] 73.1%

O=C1/C(=C/c2ccc(Br)cc2)COc2ccc(O)c(O)c21
active: [1] 0.349% | [2] 2.83% | [4] 6.19% | [5] -72.4% | [6] -26.3% | [8] -14.2% | [9] -91% | [13] -41.1% | [14] -99.2% | [15] 4.99% | [16] -84.2% | [17] -36% | [19] -6.17% | [20] -9.5%
inactive: [3] 20.4% | [7] 29.8% | [10] 22% | [11] 47.2% | [12] 23.2% | [18] 98.9%

CC(=O)c1c(Nc2ccc(F)c(F)c2F)[nH]c2c(F)cc(F)cc2c1=O
active: [1] 4.32% | [2] 3.62% | [3] -14.8% | [5] 0.133% | [6] 4.75% | [7] -75.8% | [8] -27.9% | [9] 5.66% | [10] 4.71% | [11] -52.6% | [12] 9.73% | [13] 1.04% | [14] 4.44% | [16] 0.167% | [17] -10.4% | [18] -33.4% | [19] 6.3% | [20] -3.98%
inactive: [4] 22% | [15] 12.7%

CN1CCN(CCCOC(=O)c2c3c(n4ccccc24)C(=O)c2ncccc2C3=O)CC1
active: [1] -39.1% | [2] -32.3% | [3] -88.7% | [4] 1.8% | [5] -31.7% | [7] -98% | [8] -48.8% | [9] -60.9% | [11] -52.7% | [13] -66.3% | [14] -80.9% | [15] 3.81% | [16] -53.6% | [17] 0.119% | [19] -16.3% | [20] -2.53%
inactive: [6] 17.6% | [10] 12.5% | [12] 37.7% | [18] 38.3%

Cc1ccc2nc(Cl)c(Cn3nnnc3SCc3ccccc3)cc2c1
inactive: [1] 90.7% | [2] 101% | [3] 93.4% | [4] 98.8% | [5] 95.8% | [6] 90.4% | [7] 93% | [8] 83.7% | [9] 86.7% | [10] 107% | [11] 96.6% | [12] 80.7% | [13] 92.8% | [14] 69.6% | [15] 97.9% | [16] 91.8% | [17] 72.1% | [18] 74.5% | [19] 93.9% | [20] 97.8%

CCN(CC)CCCNCc1cc(-c2ccccc2)nc2cc(Cl)ccc12
inactive: [1] 12.1% | [3] 70.8% | [4] 68.9% | [5] 11.5% | [6] 37% | [12] 80.9% | [13] 38.2% | [14] 11% | [15] 42.8% | [16] 66.2% | [17] 50.5% | [18] 22.3% | [19] 10.4% | [20] 13.6%
active: [2] -17.3% | [7] -76.9% | [8] -61.3% | [9] -20.6% | [10] -92.4% | [11] -61.9%

COc1ccc2nc3cc(Cl)ccc3c(NCCN)c2c1
inactive: [3] 91.6% | [7] 79.6% | [11] 98.5% | [18] 55.5%
active: [1] -37.7% | [2] -42.5% | [4] 7.75% | [5] -81.4% | [6] 6.63% | [8] -71.2% | [9] -86.4% | [10] -65.8% | [12] -47.5% | [13] -60.4% | [14] -19.4% | [15] -76.2% | [16] -91.7% | [17] -96.5% | [19] -13.3% | [20] -40.9%
